For 16 molecules, max response, outcome and Potency results are on record in PubChem BioAssay (NCATS).

The test system of one assay is CRL-7250. The assay is described as follows: Cytotoxic Profiling of Annotated Libraries Using Quantitative High-Throughput Screening (AID 1296008). The conditions noted are these: Five cell lines viability, CellTiter-Glo ATP luminescence, 48-72 h; max response: active compounds read low. The procedure, abridged: (§1)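 Cells exposed to compounds for 48 or 72 hr at 37 degrees Celsius. Viability read as ATP-coupled luminescence with CellTiter-Glo after 10 min at room temperature.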

A further assay has as its system HEK293. Described as above. The conditions noted are these: Five cell lines viability, CellTiter-Glo ATP luminescence, 48-72 h; max response: active compounds read low. The procedure, abridged: as §1
(In general: Cellular ATP, detected with luciferase, serves as a proxy for viable cell number.)

The subject of assay [1] is HaCat. Described as above. The settings on record: Five cell lines viability, CellTiter-Glo ATP luminescence, 48-72 h; max response: active compounds read low. An outline of the steps:
as §1

For a further assay, the system named is KB-3-1. Described as above. The conditions noted are these: Five cell lines viability, CellTiter-Glo ATP luminescence, 48-72 h; max response: active compounds read low. The procedure, abridged:
as §1

For another assay, the system named is NIH3T3. Described as above. The conditions noted are these: Five cell lines viability, CellTiter-Glo ATP luminescence, 48-72 h; max response: active compounds read low. An outline of the steps:
as §1

The subject of another assay is HEK293T. The assay can be described thus: qHTS assay to identify novel small-molecules to repurpose for Merkel cell carcinoma treatment (AID 1296009). The conditions noted are these: MCC and control cell lines, CellTiter-Glo viability, 72 h; at 44.8 µM (top of the series) unless noted. The procedure, abridged:
(§2)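 CellTiter-Glo luminescence after 72 hr compound exposure at 37 degree celsius gave cell viability. Libraries NPC and MIPE were run as 8- and 11-point dose responses; RLUs normalized to DMSO (negative) and no-cell (cytotoxicity) controls.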
In general terms: qHTS replaces the single test concentration by a dilution series.

For another assay, the system named is MCC-13. The assay is described as above. The settings on record: MCC and control cell lines, CellTiter-Glo viability, 72 h; series mostly up to 46 µM. An outline of the steps: as §2
For the next assay, the system named is MCC-26. The assay is described as above. The conditions noted are these: MCC and control cell lines, CellTiter-Glo viability, 72 h; series mostly up to 46 µM. The procedure, abridged:
as §2

Another assay has as its system MKL-1. The description is as above. The settings on record: MCC and control cell lines, CellTiter-Glo viability, 72 h; series mostly up to 46 µM. The procedure, abridged:
as §2

Assay [2] relates to HACAT. Described as above. The conditions noted are these: MCC and control cell lines, CellTiter-Glo viability, 72 h; at 44.8 µM (top of the series) unless noted. An outline of the steps:
as §2

The structures appear in SMILES notation. “And” between values parts separate entries of the source, which are not always exact repeats. Equal entries are not always repeated. Inconclusive results are not listed. Values without a mark were called inactive. The source made the active and inactive calls. The call rests on the fitted dose curve; in most records, active means well fitted inhibition curve with a large enough effect; inconclusive means small, poorly fitted or top-dose-only effect; inactive means flat fitted curve, though single readings scatter.
Further: nearly all actives have a fitted effect of over 60% in size.
On the % scale 0 is the no-effect control and ±100 the full control effect; potency means the concentration at half of the fitted maximal effect.

As to `CC(=O)OCC(=O)[C@@]1(O)[C@H](C)C[C@H]2[C@@H]3CCC4=CC(=O)C=C[C@]4(C)[C@@]3(F)[C@@H](O)C[C@@]21C`, the max response with CRL-7250 was 0.495% and 1.45%; with HEK293, -2.05%; in the assay on HaCat [1] it was -3.13% and -0.939%; in the assay on KB-3-1, 31.1% and 2.64%; with NIH3T3, 4.69%. Also, the call in the assay on HEK293, with KB-3-1, in the assay on NIH3T3 and in the assay with HEK293T was inactive. The Potency entry with MCC-13, with MCC-26 and with MKL-1 was “inactive” in each case.
Turning to `O=c1[nH]c(=O)n([C@H]2CCCO2)cc1F`, the max response in the assay with CRL-7250 was 4.85% and -6.48%; with HEK293 it was 1.04%; in the assay with KB-3-1 it was 8.54%; with NIH3T3, -5.35%. For the same molecule, the molecule was called inactive with HEK293, in the assay with HaCat [1], in the assay with HACAT [2] and in the assay on HEK293T. In addition, the Potency result with MCC-13, with MCC-26 and in the assay with MKL-1 was “inactive” each time.
`CN=C(NC#N)Nc1ccc(C2=NNC(=O)CC2C)cc1` (stereo unspecified): the max response in the assay with CRL-7250 was -12.9%; in the assay on KB-3-1, 6.06%; with NIH3T3, -5.93%. In addition, the molecule was called inactive with HEK293, with HaCat [1], in the assay on HACAT [2] and in the assay on HEK293T. In addition, the Potency result in the assay on MCC-13, in the assay on MCC-26 and in the assay with MKL-1 was “inactive” throughout.
With `Cc1cc2c(cc1CC(=O)c1sccc1S(=O)(=O)Nc1onc(C)c1Cl)OCO2`, the max response with CRL-7250 was -5.35% and 2.32%; with HaCat [1], -2.94%; in the assay on KB-3-1 it was 9.67%; in the assay on NIH3T3, 0.409% and 4.42%. For the same molecule, the molecule was called inactive in the assay with HEK293, with HaCat [1], with HACAT [2] and in the assay on HEK293T. For the same molecule, the Potency result with MCC-13, in the assay with MCC-26 and in the assay on MKL-1 was “inactive” throughout.
Regarding `CCN(CCCCOC(=O)c1ccc(OC)c(OC)c1)C(C)Cc1ccc(OC)cc1` (stereo unspecified), the outcome with CRL-7250, in the assay on HaCat [1] and in the assay on HACAT [2] was inactive. Besides, the max response was -15.6% in the assay on HEK293, -8.65% in the assay with KB-3-1 and -18.2% with NIH3T3. Besides, the Potency entry in the assay on MCC-13, with MCC-26 and in the assay with MKL-1 was “inactive” in each case.
In the case of `CN1[C@@H]2CC[C@H]1CC(OC(=O)c1c[nH]c3ccccc13)C2` (stereo partly specified), the max response is -2.71% in the assay on CRL-7250; 4.73% with HEK293; 0.428% in the assay with HaCat [1]; -8.86% and -5.38% in the assay with KB-3-1. Moreover, the result with CRL-7250, in the assay on HEK293, in the assay with HaCat [1], in the assay with NIH3T3, with HACAT [2] and with HEK293T was inactive. Further, the Potency result in the assay with MCC-13, with MCC-26 and in the assay with MKL-1 was “inactive” throughout.
With `CC(C)(C)NC(=O)[C@@H]1CN(Cc2cccnc2)CCN1C[C@@H](O)C[C@@H](Cc1ccccc1)C(=O)N[C@H]1c2ccccc2C[C@H]1O`, the max response in the assay with CRL-7250 was -1.33% and -2.61%; with HEK293, 3.56%; in the assay with HaCat [1], -2.17%; in the assay with KB-3-1 it was 9.13%; in the assay with NIH3T3 it was 1.79% and -2.96%. Besides, the molecule was classed as inactive in the assay on HEK293, in the assay with HaCat [1], in the assay with HACAT [2] and with HEK293T. Also, the Potency entry in the assay with MCC-13, in the assay with MCC-26 and in the assay on MKL-1 was “inactive” throughout.
For `Cc1cc(=O)n(-c2ccccc2)n1C`, the max response in the assay with CRL-7250 is 2.86%; in the assay on HEK293, -47.4%; in the assay on HaCat [1] it was -15.6%; in the assay on KB-3-1, 3.76%; in the assay on NIH3T3, -41.4%. The Potency result with MCC-13, in the assay with MCC-26 and with MKL-1 was “inactive” in each case.
As for `COc1cccc2c1C(=O)c1c(O)c3c(c(O)c1C2=O)C[C@@](O)(C(=O)CO)C[C@@H]3O[C@H]1C[C@H](N)[C@H](O)[C@H](C)O1`, the Potency was 1.33 µM (active) with CRL-7250; 0.266 µM (active) in the assay with HEK293; 0.944 µM (active) with HaCat [1]; 0.15 µM (active) with NIH3T3; 5.96 µM (active) in the assay on MCC-13; 2.11 µM (active) in the assay with MCC-26. Also, in the assay with MKL-1, the Potency is 0.211 µM (active). Moreover, the max response in the assay with KB-3-1 was -13.1%.
For `CC1(C)OC[C@@H](COC(=O)CCc2ccc(OC[C@@H](O)CNCCNC(=O)N3CCOCC3)cc2)O1`, the call in the assay with CRL-7250, in the assay on HEK293 and in the assay on HEK293T was inactive. Besides, the max response in the assay on HaCat [1] was 3.95%; in the assay on KB-3-1, -12.4% and -13.1%; with NIH3T3 it was 4.95%. Moreover, the Potency entry in the assay on MCC-13, in the assay on MCC-26 and in the assay on MKL-1 was “inactive” throughout.
With `CN(C)C(=S)SC(=S)N(C)C`, the Potency with CRL-7250 is 8.41 µM (active); with HEK293, 5.96 µM (active); in the assay with NIH3T3, 2.66 µM (active); in the assay on MCC-13, 2.99 µM (active). Further, the max response in the assay on KB-3-1 is 31.5%.
On to `COCc1c(C(C)C)nc(C(C)C)c(/C=C/[C@@H](O)C[C@@H](O)CC(=O)O)c1-c1ccc(F)cc1`, for which the Potency in the assay with CRL-7250 is 0.0596 µM (active); in the assay with HEK293, 0.531 µM (active); in the assay on HaCat [1], 0.841 µM (active); in the assay on KB-3-1, 1.84 µM (active); in the assay with NIH3T3, 2.37 µM (active); in the assay with MCC-13, 1.19 µM (active). Further, the Potency in the assay on MKL-1 was 0.75 µM (active).
Take `Cc1ccc(Nc2c(F)cccc2Cl)c(CC(=O)O)c1`: the call in the assay on CRL-7250, with HaCat [1] and in the assay with HACAT [2] was inactive. The max response in the assay on HEK293 was 2.42%; in the assay with KB-3-1 it was -12.9% and 2.03%; in the assay with NIH3T3, 2.46%. Further, the Potency entry in the assay with MCC-13, in the assay with MCC-26 and in the assay on MKL-1 was “inactive” each time.
As to `COc1cc(OC)cc(OC)c1`, the max response in the assay with CRL-7250 was -8.4%; with HEK293, 0.846%; in the assay with HaCat [1] it was 4.71%; in the assay with KB-3-1 it was -2.29%; with NIH3T3 it was -4.81%. The Potency result in the assay with MCC-13, in the assay with MCC-26 and with MKL-1 was “inactive” each time.
In the case of `CCOc1ccc(Cc2nccc3cc(OCC)c(OCC)cc23)cc1OCC`, the Potency with CRL-7250 was 15 µM (active); in the assay with HEK293, 7.5 µM (active). The max response in the assay with HaCat [1] is -22.8%; with KB-3-1 it was 1.15%; with NIH3T3, -24.3%. Besides, in the assay with MCC-26, the Potency entry is “inactive”.
Consider `CCOC(=O)c1cccc(N)c1`, for which the max response in the assay with CRL-7250 is -5.88%; with HEK293, -0.911%; with HaCat [1] it was -20.5%; with KB-3-1, -6.64%; in the assay on NIH3T3 it was -6.41%. Further, the Potency entry in the assay with MCC-13, in the assay on MCC-26 and in the assay with MKL-1 was “inactive” throughout.
